Most compounds without a hit are left out; they make up all but 3% or so of the library.
Wnt act: activates Wnt/beta-catenin signaling in a reporter cell assay | activator, plate reader | activation, % at 9.35 µM | actives 1.2% (n = 300,000); in the data active = activation above about 30%, passing the limit was not always enough; inconclusive = no clear call, values can overlap the other calls;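 note: 0% = neutral control wells and 100% = positive control wells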
esBAF inh: inhibitors of esBAF chromatin remodeling in mouse ES cells. AID 602393. Bmi1-luciferase knock-in reporter, 24 h; 100% = twice the neutral-well signal. actives 2% (n = 350,000). reporter increase, % at 12.5 µM; in the data active = activation above about 40%; inconclusive = no clear call, values can overlap the other calls;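 note: 0% = median of the plate's neutral control wells and 100% = double that signal; a rise in the Bmi1 reporter signal indicates esBAF inhibition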
Vif imaging: inhibitors of HIV Vif | HEK293T cells, Vif self-association by quenched fluorescence, imaging, 24 h | inhibition, % at 7.49 µM | actives 0.35% (n = 340,000); in the data active = inhibition above about 50%, passing the limit was not always enough; inconclusive = no clear call, values can overlap the other calls; inactive = below about 31%
PfHsp90 yeast 2: inhibits growth of yeast expressing Plasmodium falciparum Hsp90 | S. cerevisiae expressing PfHsp90, BacTiter-Glo ATP, 48 h; yeast lacking PDR1 and PDR3 efflux regulators | inhibition, % at 9.4 µM | actives 0.32% (n = 310,000);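 active = every replicate shows inhibition above about 80%, whatever the replicate mean, limit read from the data; inconclusive = mean inhibition reaches the set limit but some replicate falls short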;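 note: 0% = DMSO neutral controls and 100% = 20 µM radicicol positive controls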
MITF act: increases MITF-driven TRPM1 promoter luciferase signal. SK-MEL-5 TRPM1-promoter luciferase, 24 h; % of positive control, neutral wells = 0. actives 0.75% (n = 300,000). activation, % at 12.5 µM;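 active = mean activation of at least 80% with every replicate also reaching 80%; inconclusive = mean reaches 80% but some replicate falls short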;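 note: 0% = neutral control wells and 100% = parthenolide positive control wells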
N-glyco inh: N-linked glycosylation inhibition | actives 0.23% (n = 360,000) | D54 ERlucT glycosylation luciferase reporter, 24 h; percent of 100 nM tunicamycin response | AID 588692 | reporter increase, % at 12.5 µM;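 active = mean luciferase reporter signal, scaled so untreated is 0 and the glycosylation-blocking control 100, at or above a set limit in every replicate; inconclusive = mean reaches the limit but not every replicate does; inactive = mean below the limit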;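 note: luciferase carries N-glycosylation sites so blocking glycosylation raises the light; 0% = median of neutral control wells and 100% = median of 100 nM tunicamycin wells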
An asterisk follows results filed as active.

`CCOc1ccc2cc(/C=C/C(=O)c3ccco3)c(Cl)nc2c1` gave esBAF inh 57*, Vif imaging inconclusive and N-glyco inh inconclusive.
CCOC(=O)[C@H]1[C@H]2COc3ccc(C)cc3[C@@H]2N2C(=O)c3cc(OC)c(OC)cc3NC(=O)[C@@]12C was read as Wnt act -1, esBAF inh 2, Vif imaging -4, PfHsp90 yeast 2 12, MITF act 12 and N-glyco inh 9.
O=C(NC(Cc1c[nH]c2ccccc12)C(=O)O)/C(=C/c1ccc2c(c1)OCO2)NC(=O)c1ccccc1 (stereo not given) was read as Wnt act -11, esBAF inh -8, Vif imaging 9, PfHsp90 yeast 2 -39, MITF act -4 and N-glyco inh 1.
Screening c1ccc(CNc2nc(-c3cccnc3)nc3ccccc23)cc1 returned Wnt act 0, esBAF inh -3, Vif imaging -11, PfHsp90 yeast 2 -1, MITF act 13 and N-glyco inh 2.
For COC(=O)c1ccc(NCc2cc(O)ccc2O)cc1O the results were Wnt act -25, esBAF inh 3, Vif imaging 85*, PfHsp90 yeast 2 -13, MITF act 11 and N-glyco inh -4.
C#Cc1ccc2c(c1)COc1c3ccccc3nn1-2 was read as Wnt act 27, esBAF inh 10, Vif imaging -8, PfHsp90 yeast 2 13, MITF act 18 and N-glyco inh -5.
For N#Cc1c(N2CCCC(O)C2)nc(N)c2c(N)nc3c(c12)CC(=O)N3C12CC3CC(CC(C3)C1)C2 (stereo not given) the results were Wnt act -15, esBAF inh -1, PfHsp90 yeast 2 -14, MITF act -7 and N-glyco inh 41*.
For CC(C)(C)OC(=O)NCCCC[C@@H](C(=O)NCCCCCCCCCCC(=O)N1CCN(C(=O)OC(C)(C)C)CC1)n1cc(CCCC(=O)O)nn1 the results were Wnt act -4, esBAF inh 3, Vif imaging -2, PfHsp90 yeast 2 -11, MITF act -3 and N-glyco inh -4.
`CNC(=O)C1CC(=O)N(c2ccc(OCC(=O)Nc3ccc(OC)cc3)cc2)C1` (stereo not given) gave Wnt act -3, esBAF inh -4, Vif imaging 10, PfHsp90 yeast 2 4, MITF act -1 and N-glyco inh 1.
Cc1nc2c([nH]1)C1(CCN(Cc3ccccc3)CC1)C(C#N)=C(N)O2 was read as Wnt act -3, esBAF inh -5, Vif imaging 7, PfHsp90 yeast 2 12, MITF act -4 and N-glyco inh -2.
Screening CSc1nnc(NC(=O)c2nc(S(=O)(=O)Cc3cccc(C)c3)ncc2Cl)s1 returned Wnt act -10, esBAF inh -25, Vif imaging -9, PfHsp90 yeast 2 10, MITF act -81 and N-glyco inh -4.
For N#Cc1ccccc1OCC(=O)Nc1ccc2c(c1)OCCO2 the results were Wnt act -1, esBAF inh 66*, Vif imaging -1, PfHsp90 yeast 2 16, MITF act 79 and N-glyco inh -1.
O=C(Nc1ccc2c(c1)CCC2)c1cnc(Cl)c(Cl)c1 was read as Wnt act -1, Vif imaging 7, PfHsp90 yeast 2 5, MITF act 56 and N-glyco inh -3.
`COc1ccc(C(CC(=O)Nc2nccs2)n2cccc2)cc1` (stereo not given) gave esBAF inh 61*, Vif imaging 9, PfHsp90 yeast 2 14, MITF act 55 and N-glyco inh -5.
Screening O=C(c1ccc(Cl)cc1)N1CCn2c1nc1ccccc12 returned Wnt act 2, esBAF inh 49*, Vif imaging -4, MITF act 62 and N-glyco inh 0.
CC(C)c1ccc(/C=N/NC(=O)CCNC(=O)c2ccccc2)cc1 was read as Wnt act -5, esBAF inh 62*, Vif imaging 0, PfHsp90 yeast 2 7, MITF act 76 and N-glyco inh 1.
Screening Cc1cc(NCCCn2ccnc2)n2nc(C)c(-c3ccc(Cl)cc3)c2n1 returned esBAF inh 0, PfHsp90 yeast 2 9, MITF act 6 and N-glyco inh 16.
Screening CC(C)NC(=S)N1CCN(c2ncccn2)CC1 returned Wnt act 0, Vif imaging 3, PfHsp90 yeast 2 11, MITF act 3 and N-glyco inh 6.
Screening Cc1c(Cc2ccccc2)c(=O)oc2c(C)c(OCC(=O)Nc3ccc(C#N)cc3)ccc12 returned Wnt act -4, Vif imaging 10, PfHsp90 yeast 2 -9, MITF act -6 and N-glyco inh -3.
`O=C(C1CC1)N1CC[C@@H]2[C@H]1c1cc(Br)ccc1N[C@@H]2CO` gave esBAF inh 47*.
Cc1ccc(NC(=O)c2ccccc2)s1 was read as esBAF inh -22, Vif imaging 2, MITF act 38 and N-glyco inh -14.
`COc1ccc(N=Cc2sc(O)c3ccccc23)cc1` gave Wnt act 34*, esBAF inh 82*, Vif imaging 4, PfHsp90 yeast 2 6, MITF act 28 and N-glyco inh -7.
For Cc1ccc(N(CCC(=O)O)S(=O)(=O)c2ccc(C)cc2)cc1 the results were esBAF inh -6, Vif imaging 23, PfHsp90 yeast 2 1, MITF act -1 and N-glyco inh 3.
`COc1cc(N)ccc1-c1cc2ccccc2oc1=O` gave Wnt act 3, esBAF inh 16, Vif imaging 6, PfHsp90 yeast 2 17, MITF act 6 and N-glyco inh 2.
Cc1cc(C)nc(/N=C(\N)Nc2ccc(OCCC(C)C)cc2)n1 was read as Wnt act -6, esBAF inh -6, Vif imaging 6, PfHsp90 yeast 2 -4 and N-glyco inh 48*.
Screening CCCC(=O)Nc1ccc2c(c1)C(=O)N(C)C[C@@H](OC)[C@@H](C)CN(C(=O)c1ccccn1)[C@H](C)CO2 returned esBAF inh -1.
Cn1nnnc1SCC(=O)Nc1nc2c(s1)CCCC2 was read as Wnt act inconclusive, esBAF inh 18, Vif imaging 26, PfHsp90 yeast 2 16, MITF act 93* and N-glyco inh -6.
`CCc1onc(C)c1C(=O)Nc1ccc2c(c1)OCO2` gave Wnt act 0, esBAF inh 7, Vif imaging 13, PfHsp90 yeast 2 -9, MITF act -6 and N-glyco inh 1.
COc1ccc(/C=C2\SC(=O)N(CCNC(=O)CCS(=O)(=O)c3ccc(C)cc3)C2=O)cc1 was read as Wnt act 33*, Vif imaging -3, PfHsp90 yeast 2 4, MITF act 55 and N-glyco inh -6.
COc1ccc(-c2csc(C(O)c3ccccc3)n2)cn1 (stereo not given) was read as esBAF inh 61* and N-glyco inh -1.
Screening Cc1c(Cl)cccc1NC(=O)c1cc(-c2ccccc2O)n[nH]1 returned Wnt act 10, esBAF inh 49*, Vif imaging 10, PfHsp90 yeast 2 26, MITF act 74 and N-glyco inh 0.
`Cc1csc(NC(=O)c2cc(C)oc2C)n1` gave esBAF inh 63*, Vif imaging -6, PfHsp90 yeast 2 -6, MITF act 60 and N-glyco inh -1.

Bioassay records (PubChem BioAssay)
